Screening results from PubChem.
PI4K2A block – inhibitors of human PI4K2A | purified PI4K2A, ADP-Glo luminescence, 1 h; hits give low values | 0.13% of 420,000 active | activity change, negative = inhibition, % at 76.9 µM | AID 1346378 | Q9BTU6; in the data active = activity change below about -50%; inconclusive = mostly about -30% to -49%;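 also: -100% = wells without enzyme as full effect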
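PI4K2A activity was measured by ADP-Glo luminescence: enzyme (4 ug/mL stock) and phosphatidylinositol (1.2 mM stock) in Tris pH 7.5/MgCl2/EGTA/Triton X-100 buffer were reacted with ATP (300 microM stock) for one hour at ambient temperature.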
TrxR1 inh – inhibitors of rat thioredoxin reductase 1; recombinant rTrxR1, NADPH fluorescence consumption, selenite substrate; Potency, µM (titrated, usually from 114 µM), for inactives: at the top dose activity change, negative = inhibition, actives largely listed as inhibitors; 1% of 390,000 active; also: potency is read from the fitted curve at half-maximal effect; nearly all actives have a fitted effect of over 65% in size
Target sequence (O89049 whole entry, looked up): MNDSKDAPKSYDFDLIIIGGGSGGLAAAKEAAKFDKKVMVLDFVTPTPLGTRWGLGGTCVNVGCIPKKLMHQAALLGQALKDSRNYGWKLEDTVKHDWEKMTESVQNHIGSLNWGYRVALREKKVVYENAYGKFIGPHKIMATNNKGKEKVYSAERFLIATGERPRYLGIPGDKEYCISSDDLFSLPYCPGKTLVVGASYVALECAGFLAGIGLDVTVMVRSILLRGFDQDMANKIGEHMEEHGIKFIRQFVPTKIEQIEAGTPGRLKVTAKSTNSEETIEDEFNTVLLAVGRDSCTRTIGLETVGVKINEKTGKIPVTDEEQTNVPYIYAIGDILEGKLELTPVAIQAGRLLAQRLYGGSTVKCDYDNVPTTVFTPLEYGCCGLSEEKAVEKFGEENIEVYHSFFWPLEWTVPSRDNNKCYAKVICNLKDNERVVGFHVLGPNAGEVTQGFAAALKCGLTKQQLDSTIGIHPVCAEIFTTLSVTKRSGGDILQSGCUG
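Rat TrxR1 (90 nM in the dispensed reagent) was pre-reduced with 400 uM NADPH for 5 min at room temperature, then incubated with compound for 15 min. After 400 uM selenite was added, NADPH fluorescence (Ex 340/Em 450 nm) was followed for 8 min.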
GALK inh – galactokinase (human) inhibition. P51570. Purified GALK, Kinase-Glo residual ATP luminescence. Potency, µM (titrated, usually from 57.5 µM), for inactives: at the highest dose activity change, negative = inhibition, usual class: inhibitors. 0.007% of 270,000 active; also: potency is read from the fitted curve at half-maximal effect
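The enzyme phosphorylates galactose (100 uM) using ATP (35 uM); inhibition is detected as higher residual ATP, quantified by bioluminescence after 1 h reaction at room temperature, pH 8.0.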
TrxR1 substrate – rat thioredoxin reductase 1 substrate activity; O89049; purified TrxR1 substrate turnover, NADPH consumption readout; Potency, µM (series often up to 114 µM), without a hit: at the top dose activity change, negative = substrate turnover; 0.01% of 390,000 active; AID 588456; also: potency is read from the fitted curve at half-maximal effect; nearly all actives have a fitted effect of over 50% in size
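Rat TrxR1, dispensed at 90 nM, was prereduced with 400 uM NADPH (final) for 5 min at ~22 deg C, then incubated with compound 15 min before 400 uM selenite. A first-read NADPH fluorescence drop versus no-compound background flagged substrates.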
LDHA block – blocks human lactate dehydrogenase A; activity change, % (values are at about 110 or 230 µM); purified LDHA, NADH/diaphorase-resazurin fluorescence; hits give low values; 0.15% of 480,000 active; P00338; in the data active = activity change below about -30%; inconclusive = mostly about -25% to -30%;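 also: plate controls were DMSO wells for no effect and wells without enzyme for full effect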
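Enzyme activity of human lactate dehydrogenase 5 (2 nM; 0.06 mM NADH, 0.2 mM pyruvate, 5 min, RT) is measured via a resazurin/diaphorase fluorescence readout of residual NADH.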
Integrin act MD – integrin-mediated muscular dystrophy alleviation activation; alpha7betagal myoblasts, beta-gal FDG fluorescence, 48 h; AID 624291; 0.064% of 350,000 active; Potency, µM (highest dose often 38.3 µM), for the others: at the highest dose activation, most hits filed as activators;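 also: potency is read from the fitted curve at half-maximal effect; 100% = response of the positive control SU9516; nearly all actives have a fitted effect of over 60% in size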
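alpha7betagal+/- myoblasts (passage 13, 250/well) treated 48 h at 37C with compounds at 1:260 dilution of DMSO stock. Lysed, then beta-galactosidase activity read as FDG fluorescence (ex 480/em 540) after 30 min, with pre-read for autofluorescence.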
* = called active by the depositor; ? = inconclusive; . = no result given; ! = a repeat was not active; [ ] = remark or other dose. A selection: hits, their analogues and other compounds. The true share with any hit is near 1.1%. Unless noted, calls follow the shape of the dose curve; as a rule, active = well fitted curve in the direction sought with a large enough effect; inconclusive = small, poorly fitted or top-dose-only effect, or another doubt; inactive = no such curve, though single readings can be large; an effect the other way counts as inactive or inconclusive. Unless noted, % is scaled to controls: 0 for no effect and ±100 for the full control effect.

SMILES	PI4K2A block	TrxR1 inh	GALK inh	TrxR1 substrate	LDHA block	Integrin act MD
COc1ccc(NC(=O)Nc2ccc(OC)cc2)cc1	-4.3	1.5%	1.0%	-2.8%	-2.3	37.9%
Cc1oc2c(c1C(=O)c1ccccc1)C(=O)C(=O)c1ccccc1-2	-63.8*	62.0%[57.1 µM]	-8.5%	?	32.8	-51.8%
COc1ccc(NC(=O)c2cccc(N3C(=O)c4cccc([N+](=O)[O-])c4C3=O)c2)cc1	-3.2	-8.1%	4.8%	-8.9%	-0.7	9.1%
CCN(CC)c1ccc(N=Cc2ccc([N+](=O)[O-])o2)cc1	-28.8	3.16µM*	6.6%	6.1%	28.8	-39.8%
Brc1cccc(C2Nc3cccc4cccc(c34)N2)c1	-4.6	56.2µM*	-1.9%	1.0%	3.0	28.2%
Cc1cccc(C(=O)Nc2c(NCC3CCCCC3)c3ccccc3oc2=O)c1	.	.	.	.	0.2	.
CN(C)S(=O)(=O)c1cccc(NC(=O)COC(=O)/C=C/c2ccco2)c1	-5.2	25.1µM*	1.7%	-2.2%	-2.7	-11.3%
O=C(NC(=S)Nc1ccc(S(=O)(=O)N2CCCC2)cc1)c1cccs1	1.7	20µM*	-1.2%	-7.4%	-9.3	?
Cc1ccc2nc(COc3ccc(F)cc3)[nH]c2c1	.	.	.	.	-1.1	.
CN(C)c1ccc(NC2=C([N+](=O)[O-])CS(=O)(=O)C2)cc1	-63.1*	?	-2.8%	-13.8%	16.3	-16.7%
C/C(CCc1oc2c(Br)cc(Br)cc2c1-c1ccc(C)o1)=N\O	1.2	25.1µM*	-2.6%	3.6%	6.4	4.1%
CCOC(=O)C1=C(C)NC(=S)NC1c1ccc(-c2cccc(Cl)c2C)o1 (stereo unspecified)	-1.5	22.4µM*	2.8%	8.8%	-9.0	-40.1%
C=CS(=O)(=O)c1ccc(Oc2ccc(S(=O)(=O)C=C)cc2)cc1	-11.0	5.01µM*	-2.7%	-3.9%	-8.7	-60.7%
Cc1ccc(C(=O)Nc2nc3nc(C)cc(=O)n3[nH]2)cc1	0.8	12.6%	.	-5.6%	-70.4*	.
CNC(=O)c1ccc(NC(=O)c2ccc(C(C)(C)C)cc2)cc1	.	.	.	.	-0.9	.
Oc1ccc(NCc2ccccc2OCc2ccccc2F)cc1	?	?	4.2%	-2.1%	28.4	-59.2%
O=C(CSc1nnc(NC(=O)C2CC(=O)N(c3ccc(F)cc3)C2)s1)NCc1ccco1 (stereo unspecified)	-9.8	31.6µM*	4.9%	7.4%	-3.0	0.0%
COc1cccc(-c2nc(CS(=O)(=O)CC(=O)NC3CCCC3)c(C)o2)c1	-3.4	-8.1%	0.9%	-0.8%	-1.6	17.7%
Cc1cc(=O)[nH]c2nnc(SCC(=O)Nc3cc(C(F)(F)F)ccc3Cl)n12	-58.1*	-7.2%[57.1 µM]	.	0.6%[57.1 µM]	0.2	.
CCOC(=O)Cc1nnc(Nc2ccc(C)cc2)c2ccccc12	-75.4*	-11.5%	-0.1%	-13.3%	-4.8	30.2%
O=C1OC(c2ccccc2)=NC12CC2c1ccc(Cl)cc1 (stereo unspecified)	0.9	7.94µM*	1.0%	-2.2%	-4.9	10.2%
Brc1ccc(/C=C2\C=Cc3ccccc32)cc1	.	31.6µM*	.	1.3%	1.1	.
CCSc1nnc(NC(=O)C2Cc3ccccc3CN2C(=O)c2ccco2)s1 (stereo unspecified)	-12.4	31.6µM*	-1.4%	-2.1%	-4.4	3.9%
Cn1cnc([N+](=O)[O-])c1S(=O)(=O)c1ccc(Cl)cc1	-11.0	0.316µM*	3.2%	4.6%[57.1 µM]	-11.4	-65.3%
Nc1ccccc1C12CC3CC(CC(C3)C1)C2	.	.	.	.	2.5	.
SMILES	PI4K2A block	TrxR1 inh	GALK inh	TrxR1 substrate	LDHA block	Integrin act MD
C=C1[C@@H](O)[C@H](CC(C)C)N(Cc2ccccc2Br)S1(=O)=O	-1.6	5.01µM*	.	-3.0%[57.1 µM]	-1.5	0.0%
O=C(/C=C/c1ccco1)NCc1ccc2c(c1)OCO2	-6.0	35.5µM*	-2.2%	2.2%	1.1	-32.0%
O=S(=O)(CCN1CCCCC1)Oc1ccc(Cl)cc1Cl	10.4	0.891µM*	-2.0%	2.5%	-0.6	-12.8%
CCCSc1ccccc1C(=O)N1CCN(C(=O)c2ccco2)CC1	1.3	-35.4%	6.1%	-1.3%	-0.2	-38.6%
CCOC(=O)C1=C(O)c2ccccc2C(=O)/C1=C\c1ccc(CC)cc1	-4.0	10µM*	-2.9%	-18.9%	90.7	-15.5%
Cc1ccc(S(=O)(=O)NCC(c2ccco2)N2CCOCC2)cc1 (stereo unspecified)	5.3	8.3%[57.1 µM]	3.4%	0.4%[57.1 µM]	-2.8	?
O=c1c2ccccc2sc2ccc(Br)cc12	.	.	.	.	10.1	.
Cc1ccc(CC(C#N)Sc2nnc(COc3ccccc3Cl)n2C)cc1 (stereo unspecified)	.	.	.	.	7.3	.
Cc1cc2nc(-c3ccc[nH]c3=O)[nH]c2cc1C	-66.2*	195.4%	.	725.8%[57.1 µM]	-11.3	8.4%
O=C(COC(=O)C12CC3CC(CC(Cl)(C3)C1)C2)Nc1cccc([N+](=O)[O-])c1	.	.	.	.	-19.6	.
CNC(=O)c1nnsc1S(=O)c1ccc(Cl)cc1 (stereo unspecified)	-4.0	0.355µM*	9.1%	4.9%[57.1 µM]	-7.4	0.0%
CC(C)(C)Sc1ccc2nn(CC(=O)Nc3ccccc3F)c(=O)n2n1	.	.	.	.	-0.8	.
CN(C)C(=O)c1c(NC(=O)c2ccco2)sc2c1CCCCC2	-8.8	-9.5%	-1.0%	-4.4%	1.4	-7.7%
CC1(C)Cc2c(c(-c3ccco3)nc3sc4c(NCCCO)ncnc4c23)CO1	-14.1	7.94µM*	.	22.6%	-3.8	-17.6%
COc1ccc(-c2nc(SCc3ccccc3)n(C(C)=O)n2)cc1	.	.	.	.	6.2	.
CCOc1ccccc1C1CC(=O)NC(SCC)=C1C#N (stereo unspecified)	1.7	7.4%	0.2%	-3.5%	0.7	-12.2%
CC(=O)NC(=O)NC1OC(=O)C(Cl)=C1Cl (stereo unspecified)	-10.5	1.58µM*	6.7%	-2.2%	1.4	8.1%
O=C(Nc1ccc(F)cc1)c1ccc(N2C(=O)CCS2(=O)=O)cc1Cl	.	.	.	.	-20.2	.
CN1C(=O)C(O)(CC(=O)/C=C/c2ccco2)c2cc(Br)ccc21 (stereo unspecified)	-14.5	15.8µM*	6.2%	-10.7%	0.9	-51.6%
CNC(=O)NC(=O)C(C)Oc1ccc2ccc(=O)oc2c1 (stereo unspecified)	.	.	.	.	-7.6	.
O=C(Nc1c(-c2ccccc2)nc2ccccn12)c1cccc(F)c1	-8.5	-3.0%	-5.0%	-4.9%	-31.1*	-42.5%
COc1ccc(N2C(=O)CC(Sc3n[nH]c(-c4cccc(C)c4)n3)C2=O)cc1 (stereo unspecified)	-4.8	?	4.4%	18.1%[57.1 µM]	-1.8	0.3%
COC(=O)c1cccc(NC(=S)Nc2cccc(Cl)c2Cl)c1	5.5	-47.8%	0.5%	13.7%[57.1 µM]	-5.6	-11.1%
COc1cc2c(C(=O)NCc3ccc(C)o3)cn(CC(C)C)c(=O)c2cc1OC	-2.7	20µM*	.	-8.7%	3.9	-25.4%
O=C(/C=C/c1ccco1)Nc1ccc2c(c1)OCO2	-1.6	70.8µM*	6.3%	-13.2%	-1.9	23.0%
